Compounds without any hit were thinned out: in the full panel of roughly 83,000, 20% have a hit.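 Interpretation: 100, growth as untreated; towards 0, rising growth inhibition; 0, no net growth; 0 to -100, cell death. Compounds scoring below 10 were considered active.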 Unmarked numbers belong to inactive results. Calls of active or inactive are those of the source.

This passage reports growth results from PubChem BioAssay (NCI).

Test systems include RPMI-8226 leukemia; OVCAR-8 ovarian; OVCAR-5 ovarian; OVCAR-4 ovarian; SK-OV-3 ovarian; IGROV1 ovarian; OVCAR-3 ovarian; HS 578T breast; NCI/ADR-RES ovarian.
Common to all, as to test: NCI-60 one-dose screen, 48 h (100 = growth as untreated, 0 = no growth, -100 = all killed)
Holding throughout (settings): 10 µM unless noted

Consider `Cc1cccc2ccccc12`, for which the growth is 101% with RPMI-8226 leukemia; 100% with OVCAR-8 ovarian; 104% with OVCAR-5 ovarian; 108% in the test on OVCAR-4 ovarian; 103% with SK-OV-3 ovarian; 112% in the test on IGROV1 ovarian. Moreover, the growth with OVCAR-3 ovarian was 110%; in the test on HS 578T breast, 107%; in the test with NCI/ADR-RES ovarian it was 99.6%.
As for `COc1cc(C(=O)N2CCN(c3ccccc3)CC2)c2ccccc2n1`, the growth in the test with RPMI-8226 leukemia is 35.1%; in the test with OVCAR-8 ovarian it was 14.3%; with OVCAR-5 ovarian it was 39.4%; in the test on OVCAR-4 ovarian it was 57.5%; in the test with SK-OV-3 ovarian, 5.77% (active); in the test with IGROV1 ovarian, 17.4%. Moreover, the growth in the test with OVCAR-3 ovarian is -33.5% (active); with HS 578T breast it was 27%; with NCI/ADR-RES ovarian, -43.6% (active).
With `CN(C)c1ccc2c(N(C)C)cc(N(C)C)nc2c1`, the growth with RPMI-8226 leukemia was 69.8%; with OVCAR-8 ovarian it was 78.3%; in the test with OVCAR-5 ovarian, 102%; in the test on OVCAR-4 ovarian, 72.1%; with SK-OV-3 ovarian it was 87.5%; with IGROV1 ovarian, 103%. The growth in the test with OVCAR-3 ovarian is 93.6%; in the test with HS 578T breast, 100%; in the test with NCI/ADR-RES ovarian it was 77%.
As to `NC(=S)N/N=C/c1ccc(OC(=O)COc2ccccc2)cn1`, the growth with RPMI-8226 leukemia is 55.2%; in the test with OVCAR-8 ovarian, 29.6%; with OVCAR-5 ovarian, 120%; in the test with OVCAR-4 ovarian, 69.1%; in the test with SK-OV-3 ovarian, 90.4%; in the test with IGROV1 ovarian it was 54.6%. In addition, the growth in the test with OVCAR-3 ovarian was 60.2%; in the test with HS 578T breast, 116%; in the test on NCI/ADR-RES ovarian, 26.8%.
Take `Oc1ccc2ccccc2c1CN1CCOCC1`: the growth with RPMI-8226 leukemia is 97.5%; in the test on OVCAR-8 ovarian it was 105%; in the test with OVCAR-5 ovarian it was 113%; in the test with OVCAR-4 ovarian, 108%; in the test with SK-OV-3 ovarian, 104%; with IGROV1 ovarian, 106%. In addition, the figures for the growth in the test on OVCAR-3 ovarian, with HS 578T breast and in the test with NCI/ADR-RES ovarian were 120%, 112% and 113%, respectively.
`C[C@H](CCC[C@H](C)OS(=O)(=O)c1ccccc1)OS(=O)(=O)c1ccccc1`: the growth in the test on RPMI-8226 leukemia is 121%; with OVCAR-8 ovarian it was 101%; with OVCAR-5 ovarian, 115%; with OVCAR-4 ovarian, 103%; with SK-OV-3 ovarian it was 101%; with IGROV1 ovarian, 73%. The figures for the growth in the test on OVCAR-3 ovarian, in the test with HS 578T breast and in the test with NCI/ADR-RES ovarian were 109%, 105% and 116%, respectively.
Regarding `O=S(Cc1ccccc1)/C(=C/NC(=S)Nc1cc(Cl)ccc1Cl)c1ccccc1` (centres undefined), the growth in the test with RPMI-8226 leukemia was 102%; in the test on OVCAR-8 ovarian it was 113%; in the test on OVCAR-5 ovarian it was 100%; in the test with OVCAR-4 ovarian, 105%; in the test on SK-OV-3 ovarian, 101%; with IGROV1 ovarian, 95.8%. Also, the growth was 110% in the test with OVCAR-3 ovarian, 102% with HS 578T breast and 105% in the test with NCI/ADR-RES ovarian.
In the case of `CC(=O)N=c1ccc2nc3c(cc(N)c4ccccc43)oc-2c1`, the growth with RPMI-8226 leukemia was -19.9% (active); in the test on OVCAR-8 ovarian, -22.1% (active); in the test on OVCAR-5 ovarian, -73.5% (active); with OVCAR-4 ovarian it was -89.8% (active); in the test with SK-OV-3 ovarian, 80.1%; in the test on IGROV1 ovarian it was -81.7% (active). Further, the values for the growth in the test with HS 578T breast and with NCI/ADR-RES ovarian were -27.7% (active) and -6.88% (active), respectively.
As to `CCOC(=O)c1cc(Cl)c(O)c(Cl)c1`, the growth was 101% in the test with RPMI-8226 leukemia; 100% in the test with OVCAR-8 ovarian; 108% in the test with OVCAR-5 ovarian; 120% with OVCAR-4 ovarian; 109% in the test with SK-OV-3 ovarian; 96.8% with IGROV1 ovarian. The results for the growth with OVCAR-3 ovarian, with HS 578T breast and with NCI/ADR-RES ovarian were 115%, 109% and 111%, respectively.
With `Nc1ccn(C2OC(CO)C(O)C2F)c(=O)n1` (centres undefined), the growth was 73.8% in the test on RPMI-8226 leukemia; 61.8% in the test with OVCAR-8 ovarian; 93.2% with OVCAR-5 ovarian; 84.4% with OVCAR-4 ovarian; 103% in the test on SK-OV-3 ovarian; 109% in the test on IGROV1 ovarian. Besides, the values for the growth with OVCAR-3 ovarian, in the test with HS 578T breast and in the test on NCI/ADR-RES ovarian were 80.4%, 90.8% and 73.2%, respectively.
`Cc1ccc(N2C(=O)c3cccc4c(N)c(S(=O)(=O)O)cc(c34)C2=O)cc1`: the growth in the test on RPMI-8226 leukemia was 104%; in the test on OVCAR-8 ovarian, 107%; in the test on OVCAR-5 ovarian, 84.7%; in the test on OVCAR-4 ovarian, 117%; in the test on SK-OV-3 ovarian, 106%; with IGROV1 ovarian, 35.6%. Also, the growth in the test on OVCAR-3 ovarian is 121%; with HS 578T breast it was 106%; in the test with NCI/ADR-RES ovarian, 103%.
For the compound `Cn1c2ccccc2c2nnc(NCCCCO)nc21`, the growth in the test with RPMI-8226 leukemia is 69.6%; in the test with OVCAR-8 ovarian it was 100%; in the test with OVCAR-5 ovarian, 86.5%; in the test on OVCAR-4 ovarian, 94.6%; in the test with SK-OV-3 ovarian, 86.5%; in the test on IGROV1 ovarian, 57.8%. The growth with OVCAR-3 ovarian was 88.6%; in the test on HS 578T breast, 81.6%; with NCI/ADR-RES ovarian, 94.3%.
For the compound `Cc1cc2c(C(C)C)c(O)c(O)c(C=Nc3ccccc3[N+](=O)[O-])c2c(O)c1-c1c(C)cc2c(C(C)C)c(O)c(O)c(C=Nc3ccccc3[N+](=O)[O-])c2c1O`, the growth is 61.5% in the test with RPMI-8226 leukemia; 76.2% in the test with OVCAR-8 ovarian; 102% in the test with OVCAR-5 ovarian; 74.4% in the test on OVCAR-4 ovarian; 97.5% in the test with SK-OV-3 ovarian; 80.6% with IGROV1 ovarian. Moreover, the growth in the test on OVCAR-3 ovarian is 79.1%; in the test with HS 578T breast, 81%; in the test with NCI/ADR-RES ovarian, 94.8%.
On to `O=C(N/N=C\c1ccc(Cl)cc1Cl)c1ccncc1`, for which the growth was 91.5% in the test with RPMI-8226 leukemia; 101% with OVCAR-8 ovarian; 105% in the test with OVCAR-5 ovarian; 106% in the test with OVCAR-4 ovarian; 117% with SK-OV-3 ovarian; 96.3% with IGROV1 ovarian. Besides, the growth in the test with OVCAR-3 ovarian is 113%; with HS 578T breast, 123%; in the test with NCI/ADR-RES ovarian, 102%.
Consider `CCCCN(C(=O)CC)c1ccccc1`, for which the growth is 85.1% with RPMI-8226 leukemia; 101% in the test on OVCAR-8 ovarian; 105% with OVCAR-5 ovarian; 105% with OVCAR-4 ovarian; 114% in the test with SK-OV-3 ovarian; 102% in the test on IGROV1 ovarian. Further, the values for the growth with OVCAR-3 ovarian, in the test on HS 578T breast and in the test with NCI/ADR-RES ovarian were 111%, 99.4% and 110%, respectively.
For the compound `C=CCOc1ccc(Cl)cc1Cl`, the growth was 113% in the test with RPMI-8226 leukemia; 119% in the test with OVCAR-8 ovarian; 93.1% with OVCAR-5 ovarian; 106% with OVCAR-4 ovarian; 118% in the test on SK-OV-3 ovarian; 116% in the test with IGROV1 ovarian. In addition, the growth was 111% in the test on OVCAR-3 ovarian, 113% in the test on HS 578T breast and 109% in the test with NCI/ADR-RES ovarian.
With `Cc1ccc(S(N)(=O)=O)cc1Cl`, the growth in the test with RPMI-8226 leukemia was 103%; in the test with OVCAR-8 ovarian, 105%; in the test on OVCAR-5 ovarian, 103%; in the test on OVCAR-4 ovarian, 115%; in the test with SK-OV-3 ovarian, 110%; with IGROV1 ovarian, 109%. Moreover, the growth is 115% in the test on OVCAR-3 ovarian, 117% in the test with HS 578T breast and 117% in the test on NCI/ADR-RES ovarian.
Take `O=C(NC(=S)N1CC=CCC1)c1ccccc1`: the growth with RPMI-8226 leukemia is 104%; in the test with OVCAR-8 ovarian, 100%; in the test on OVCAR-5 ovarian, 97.4%; in the test on OVCAR-4 ovarian, 116%; in the test on SK-OV-3 ovarian, 107%; in the test on IGROV1 ovarian it was 122%. Also, the growth in the test with OVCAR-3 ovarian is 115%; in the test with HS 578T breast it was 92.7%; in the test on NCI/ADR-RES ovarian, 108%.
For `O=C(NCc1ccccc1)/C(=C/c1ccccc1)NC(=O)c1ccccc1`, the growth is 96.5% with RPMI-8226 leukemia; 97.1% in the test with OVCAR-8 ovarian; 123% in the test on OVCAR-5 ovarian; 115% in the test with OVCAR-4 ovarian; 102% in the test on SK-OV-3 ovarian; 104% in the test on IGROV1 ovarian. Moreover, the growth in the test with OVCAR-3 ovarian was 117%; in the test with HS 578T breast it was 99.2%; in the test with NCI/ADR-RES ovarian, 104%.
As for `Nc1nnc2cc(F)ccc2n1`, the growth in the test on RPMI-8226 leukemia was 102%; in the test on OVCAR-8 ovarian, 110%; with OVCAR-5 ovarian, 97.9%; in the test on OVCAR-4 ovarian it was 115%; with SK-OV-3 ovarian, 91.6%; in the test on IGROV1 ovarian it was 102%. The results for the growth in the test on HS 578T breast and with NCI/ADR-RES ovarian were 97.2% and 103%, respectively.
In the case of `O=CNCCc1ccccc1`, the growth in the test on RPMI-8226 leukemia was 102%; in the test on OVCAR-8 ovarian it was 102%; in the test on OVCAR-5 ovarian it was 97.7%; in the test on OVCAR-4 ovarian, 103%; in the test with SK-OV-3 ovarian, 97%; with IGROV1 ovarian it was 110%. Further, the growth in the test with OVCAR-3 ovarian is 115%; in the test on HS 578T breast, 102%; in the test with NCI/ADR-RES ovarian it was 106%.
Consider `CCOc1ccc2c(c1)c(C)cc(C)[n+]2CC`, for which the growth is 52.1% in the test with RPMI-8226 leukemia; 62.4% in the test with OVCAR-8 ovarian; 98.5% in the test with OVCAR-5 ovarian; 58.8% in the test on OVCAR-4 ovarian; 83.4% in the test on SK-OV-3 ovarian; 82.3% in the test with IGROV1 ovarian. The growth with OVCAR-3 ovarian was 76.2%; in the test on HS 578T breast, 104%; with NCI/ADR-RES ovarian, 113%.
Take `CC(CO)(CO)C(=O)O`: the growth in the test with RPMI-8226 leukemia is 97.2%; in the test with OVCAR-8 ovarian, 111%; with OVCAR-5 ovarian, 98.2%; in the test on OVCAR-4 ovarian, 105%; with SK-OV-3 ovarian, 105%; in the test with IGROV1 ovarian, 126%. For the same compound, the growth was 106% in the test with OVCAR-3 ovarian, 98.8% in the test on HS 578T breast and 103% in the test with NCI/ADR-RES ovarian.
For the compound `Nc1nc2nnc(-c3ccccc3)c(-c3ccccc3)n2n1`, the growth with RPMI-8226 leukemia was 50.7%; in the test on OVCAR-8 ovarian, 101%; in the test with OVCAR-5 ovarian it was 86.3%; with OVCAR-4 ovarian it was 101%; with SK-OV-3 ovarian, 102%; in the test on IGROV1 ovarian it was 127%. Besides, the growth was 185% in the test with OVCAR-3 ovarian, 88.9% in the test with HS 578T breast and 97.2% in the test with NCI/ADR-RES ovarian.
